Measured values published in PubChem BioAssay AID1220 (Sanford-Burnham Center for Chemical Genomics, 2008).
In all, about 190,000 compounds went through this assay and about 1,300 (0.68%) were called active. No stated cut-off is given here; in the data, active means inhibition above about 50%; inactive means the rest. For the sample, actives were picked, then their nearest neighbours and some compounds at random.

Each molecule was assayed against Mannose-6-phosphate isomerase (Homo sapiens) (UniProt P34949) (assay: human PMI inhibitors, high substrate, primary screen, biochemical, fluorescence intensity, high mannose 6-phosphate (AID 1220)). Conditions: recombinant PMI enzyme, coupled fluorescence intensity; at 20 µM; hits give high values.
Sequence of Mannose-6-phosphate isomerase (Homo sapiens) (P34949 whole entry, looked up): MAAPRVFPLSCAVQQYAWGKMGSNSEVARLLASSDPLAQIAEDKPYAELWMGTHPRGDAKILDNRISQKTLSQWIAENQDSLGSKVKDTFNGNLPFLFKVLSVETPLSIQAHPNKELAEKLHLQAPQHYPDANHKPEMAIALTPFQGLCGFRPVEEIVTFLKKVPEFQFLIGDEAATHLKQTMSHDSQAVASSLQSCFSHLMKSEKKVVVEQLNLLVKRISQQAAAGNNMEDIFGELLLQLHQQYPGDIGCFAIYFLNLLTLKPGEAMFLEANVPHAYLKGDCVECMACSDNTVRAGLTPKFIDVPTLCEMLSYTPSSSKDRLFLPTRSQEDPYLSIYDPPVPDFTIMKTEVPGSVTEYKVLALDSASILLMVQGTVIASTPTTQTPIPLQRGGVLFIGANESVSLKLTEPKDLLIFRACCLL

Q: How did the inhibition turn out when `CCN(CC)c1ccc(/C=C2\C(=O)NC(=O)N(CC3CCCO3)C2=O)cc1` (configuration not stated) was run?
A: The inhibition was -4.6% (inactive).

Q: `CCOP(=O)(OCC)C(c1ccccc1)N(C)C=O` (configuration not stated) was tested. Which inhibition did it give?
A: Its inhibition is 1.8% (inactive).

Q: For `CN(C)[C@@H]1C(=O)C(C(N)=O)=C(O)[C@@]2(O)C(=O)C3=C(O)c4c(O)ccc(Cl)c4[C@@](C)(O)C3C[C@@H]12` (some centres not stated), which inhibition is on record?
A: Its inhibition is 16.4% (inactive).

Q: Which inhibition does the source give for `CCC(=O)N1CC(=O)Nc2ccc(Br)cc2C1c1ccccc1` (configuration not stated) here?
A: Its inhibition is 2.3% (inactive).

Q: For `CCOc1ccc(-n2c(O)c(C=Nc3ccc(N(CC)CC)cc3)c(=O)[nH]c2=O)cc1`, which inhibition is on record?
A: Its inhibition is 18.2% (inactive).

Q: For `O=C(c1cc(-c2ccccc2)on1)N1CCC2(CC1)OCCO2`, which inhibition is on record?
A: The inhibition was -0.7% (inactive).

Q: For `O=C1C(=O)c2ccccc2-c2ccccc21`, which inhibition is on record?
A: Its inhibition is 1.8% (inactive).

Q: How did the inhibition turn out when `CN1C(=O)C(=Cc2ccc(-c3cccc(Cl)c3)o2)C(=O)N(C)C1=O` was run?
A: The inhibition was -7.8% (inactive).

Q: For `Oc1ccc(/C=N/NP(=S)(c2ccccc2)c2ccccc2)c(O)c1O`, which inhibition is on record?
A: Its inhibition is 52.2% (active).

Q: With `CCN1CCN(Cc2cc(OC)c(OC)cc2[N+](=O)[O-])CC1` as the molecule, how does the inhibition read?
A: Its inhibition is 59.2% (active).

Q: `CCCC1(CCC)C(=O)NC(=Nc2ccc(C)cc2)NC1=O` was tested. Which inhibition did it give?
A: Its inhibition is 2.5% (inactive).

Q: With `O=C(c1ccccc1)c1ccc(N=Nc2c(O)[nH]c(=O)[nH]c2=O)cc1` as the molecule, how does the inhibition read?
A: Its inhibition is -8.7% (inactive).

Q: With `COc1ccc(N2C(=O)NC(=O)/C(=C\c3ccc([N+](=O)[O-])s3)C2=O)cc1` as the molecule, how does the inhibition read?
A: The inhibition was -53.3% (inactive).

Q: How did the inhibition turn out when `O=C(N/N=C/c1c(O)n(CCc2ccccc2)c(=O)[nH]c1=O)c1ccncc1` was run?
A: The inhibition was -28.2% (inactive).

Q: Which inhibition does the source give for `CCOc1ccccc1-n1c(O)c(C=NCCCN(CC)CC)c(=O)[nH]c1=O` here?
A: Its inhibition is -2.3% (inactive).

Q: How did the inhibition turn out when `COc1cc(/C=N/NP(=S)(c2ccccc2)c2ccccc2)ccc1O` was run?
A: Its inhibition is 4.4% (inactive).

Q: Which inhibition does the source give for `CCC(CO)Nc1ccc([N+](=O)[O-])c2cccnc12` (configuration not stated) here?
A: Its inhibition is 38.6% (inactive).

Q: `CN1CCN(c2c(C#N)c(C(F)(F)F)nn2C)CC1` was tested. Which inhibition did it give?
A: Its inhibition is -13.8% (inactive).

Q: `Cc1ccc(-n2c(O)c(/C=N/N3CCOCC3)c(=O)[nH]c2=S)cc1` was tested. Which inhibition did it give?
A: The inhibition was 29% (inactive).

Q: For `COc1cc2c(cc1OC)-c1c(OC)c(OC)cc3c1[C@H](C2)N(C)CC3`, which inhibition is on record?
A: Its inhibition is -16.2% (inactive).

Q: How did the inhibition turn out when `Cc1nonc1OCCNCCNc1ccc([N+](=O)[O-])c2cccnc12` was run?
A: Its inhibition is 39% (inactive).

Q: Which inhibition does the source give for `CCC(=Nc1ccc(OC)cc1OC)c1c(O)n(C)c(=O)n(C)c1=O` here?
A: Its inhibition is 53.9% (active).

Q: With `O=C1NC(=O)C2(Cc3ccccc3N3CCCC32)C(=O)N1` (configuration not stated) as the molecule, how does the inhibition read?
A: The inhibition was -47.2% (inactive).

Q: For `O=c1[nH]c(=O)n(Cc2ccc(F)cc2)c(O)c1C=NCC1CCCO1` (configuration not stated), which inhibition is on record?
A: The inhibition was -20.4% (inactive).

Q: Which inhibition does the source give for `O=C(N/N=C/c1c(O)n(CCc2ccc(F)cc2)c(=O)[nH]c1=O)c1ccncc1` here?
A: The inhibition was 53% (active).

Q: How did the inhibition turn out when `COc1ccc(OC)c(N2C(=O)NC(=O)/C(=C/c3ccc([N+](=O)[O-])s3)C2=O)c1` was run?
A: The inhibition was 56.6% (active).

Q: Which inhibition does the source give for `O=[N+]([O-])[N-][n+]1cnn(Cc2ccccc2)c1` here?
A: The inhibition was -10.9% (inactive).

Q: How did the inhibition turn out when `COc1ccc(NC2(C#N)CCCCC2)cc1` was run?
A: Its inhibition is 52.7% (active).

Q: With `Cc1cccc(C)c1NC(=O)c1cccn(Cc2ccc3c(c2)OC(F)(F)O3)c1=O` as the molecule, how does the inhibition read?
A: The inhibition was 9.6% (inactive).

Q: For `O=C(COC(=O)Cc1ccccc1)Nc1ccc(Cl)cn1`, which inhibition is on record?
A: The inhibition was -6.1% (inactive).

Q: With `CC1CN(c2cc([N+](=O)[O-])ccc2Cl)CC(C)N1` (configuration not stated) as the molecule, how does the inhibition read?
A: Its inhibition is -1.6% (inactive).

Q: Which inhibition does the source give for `O=C1C(=O)c2cccc3cccc1c23` here?
A: The inhibition was 44.3% (inactive).

Q: For `COCCCn1c(N)c(C(=O)NCCC(C)C)c2nc3ccccc3nc21`, which inhibition is on record?
A: Its inhibition is 63.7% (active).

Q: Which inhibition does the source give for `CC(O)CNc1ccc([N+](=O)[O-])c2cccnc12` (configuration not stated) here?
A: The inhibition was 52.2% (active).

Q: How did the inhibition turn out when `CCN(CC)c1ccc([N+](=O)[O-])c2cccnc12` was run?
A: Its inhibition is 67.2% (active).

Q: Which inhibition does the source give for `Cc1nc2cc(-c3ccccc3)nn2c(C)c1CCC(=O)N1CCC2(CC1)OCCO2` here?
A: The inhibition was 12.2% (inactive).

Q: How did the inhibition turn out when `CCOC(=O)c1c(C)n(Cc2ccccc2)c2ccc(O)cc12` was run?
A: The inhibition was 40.8% (inactive).

Q: How did the inhibition turn out when `COc1ccccc1NC1(C#N)CCCCC1` was run?
A: Its inhibition is 38.8% (inactive).

Q: Which inhibition does the source give for `CC(C)CNC(=O)c1c(N)n(Cc2ccco2)c2nc3ccccc3nc12` here?
A: The inhibition was -12.2% (inactive).

Q: How did the inhibition turn out when `CN1CCN(c2ccc(S(C)(=O)=O)cc2[N+](=O)[O-])CC1` was run?
A: The inhibition was -13.1% (inactive).

Q: Which inhibition does the source give for `O=[N+]([O-])c1ccc(N2CCCCC2)c2ncccc12` here?
A: Its inhibition is 72.6% (active).

Q: `CCOCCCn1c(N)c(C(=O)Nc2sc3c(c2C(=O)OC)CCCC3)c2nc3ccccc3nc21` was tested. Which inhibition did it give?
A: Its inhibition is 62.1% (active).

Q: With `CN1C[C@H](CNC(=O)OCc2ccccc2)C[C@@H]2c3cccc4c3c(cn4C)C[C@H]21` as the molecule, how does the inhibition read?
A: Its inhibition is 58.2% (active).

Q: `CC(C)CCN1CCN(Cc2c(F)cccc2Cl)CC1CCO` (configuration not stated) was tested. Which inhibition did it give?
A: Its inhibition is -1.1% (inactive).

Q: Which inhibition does the source give for `Cc1ccnc(-n2c(-c3ccco3)nc3ccccc3c2=O)c1` here?
A: Its inhibition is 16.7% (inactive).

Q: With `CCC(=O)N1c2ccc(S(=O)(=O)CCC(=O)N3CCC4(CC3)OCCO4)cc2CC1C` (configuration not stated) as the molecule, how does the inhibition read?
A: Its inhibition is -5.2% (inactive).

Q: With `CNC(=O)Oc1ccc(-c2cn3cc(C)ccc3n2)cc1` as the molecule, how does the inhibition read?
A: The inhibition was 4.6% (inactive).

Q: With `Oc1ccccc1/C=N/NP(=S)(c1ccccc1)c1ccccc1` as the molecule, how does the inhibition read?
A: The inhibition was 10.4% (inactive).

Q: `CN1CCN(c2ccc(S(=O)(=O)C(F)(F)F)cc2[N+](=O)[O-])CC1` was tested. Which inhibition did it give?
A: Its inhibition is -6.1% (inactive).

Q: How did the inhibition turn out when `C=CCn1c(O)c(C(CC)=Nc2cc(OC)ccc2OC)c(=O)[nH]c1=O` was run?
A: The inhibition was 55.7% (active).

Q: Which inhibition does the source give for `CN1CN=C(N[N+](=O)[O-])N(Cc2ccco2)C1` here?
A: Its inhibition is -10.4% (inactive).

Q: `COc1ccccc1NC1=NCCS1` was tested. Which inhibition did it give?
A: The inhibition was -1% (inactive).

Q: With `CCN(CC)S(=O)(=O)c1ccc(N=Cc2c(O)n(-c3ccccc3)c(=O)[nH]c2=O)cc1` as the molecule, how does the inhibition read?
A: The inhibition was -8.6% (inactive).

Q: With `COc1cc(/C=C2/C(=O)NC(=O)N(c3ccccc3)C2=O)ccc1O` as the molecule, how does the inhibition read?
A: Its inhibition is 1.2% (inactive).

Q: With `COCCCn1c(N)c(C(=O)Nc2sc3c(c2C(=O)OC)CCCC3)c2nc3ccccc3nc21` as the molecule, how does the inhibition read?
A: The inhibition was 24.1% (inactive).

Q: With `CC(=O)c1ccc(OC(NC(=O)c2ccco2)C(Cl)(Cl)Cl)cc1` (configuration not stated) as the molecule, how does the inhibition read?
A: Its inhibition is 7.7% (inactive).

Q: For `CC(C)Oc1cccc(C(=O)C2CCCN(Cc3ccon3)C2)c1` (configuration not stated), which inhibition is on record?
A: The inhibition was 4% (inactive).
